# Test results as given in PubChem BioAssay (NCI).
# The panel holds about 83,000 compounds, 20% with a hit somewhere; the sample as a whole holds those more often.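 Results are percent growth after 48 hours of single-concentration exposure. 100 means growth as in untreated cells, lower positive values show inhibition; negative values down to -100 show cell death.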 A number with no mark means an inactive call. Activity calls are given as the source filed them. How the source made its calls: active means growth percent below 10; inactive means the rest.
# Key:
# Experiment in all cases: NCI-60 one-dose screen, 48 h (100 = growth as untreated, 0 = no growth, -100 = all killed)
# SR leukemia = settings: 10 µM unless noted
# RPMI-8226 leukemia = settings: 10 µM unless noted
# OVCAR-8 ovarian = settings: 10 µM unless noted
# OVCAR-5 ovarian = settings: 10 µM unless noted
# OVCAR-4 ovarian = settings: 10 µM
# SK-OV-3 ovarian = settings: 10 µM unless noted
# IGROV1 ovarian = settings: 10 µM unless noted
# OVCAR-3 ovarian = settings: 10 µM unless noted
# HS 578T breast = settings: 10 µM unless noted
# NCI/ADR-RES ovarian = settings: 10 µM unless noted
# BT-549 breast = settings: 10 µM unless noted
# MDA-MB-435 melanoma = settings: 10 µM unless noted
# SW-620 colon = settings: 10 µM unless noted
# MCF7 breast = settings: 10 µM unless noted
# HCT-116 colon = settings: 10 µM unless noted
# HCC-2998 colon = settings: 10 µM unless noted
# KM12 colon = settings: 10 µM unless noted
# T-47D breast = settings: 10 µM unless noted
SMILES,growth (SR leukemia),growth (RPMI-8226 leukemia),growth (OVCAR-8 ovarian) [%],growth (OVCAR-5 ovarian),growth (OVCAR-4 ovarian),growth (SK-OV-3 ovarian),growth (IGROV1 ovarian),growth (OVCAR-3 ovarian),growth (HS 578T breast) [%],growth (NCI/ADR-RES ovarian),growth (BT-549 breast),growth (MDA-MB-435 melanoma),growth (SW-620 colon),growth (MCF7 breast),growth (HCT-116 colon),growth (HCC-2998 colon),growth (KM12 colon),growth (T-47D breast)
CC(C)CCNCC(C)(C)O,97.9%,120%,99.4,101%,115%,110%,118%,119%,118,118%,110%,112%,109%,109%,109%,109%,116%,
CC(=O)Nc1ccc(C=Nc2ccc3ccccc3c2)cc1,104%,101%,108,117%,108%,109%,105%,122%,,115%,102%,112%,106%,92.3%,101%,92.1%,108%,108%
CC(C)CCSC1=CC(=O)c2ccccc2C1=O,6.01% (active),-62.3% (active),56.4,112%,-50.6% (active),104%,-35.3% (active),-57.5% (active),74,,,63.8%,-16.7% (active),42.5%,-100% (active),100%,92.1%,-41.4% (active)
CC[C@]1(O)CC2CN(CCc3c([nH]c4ccccc34)[C@@](C(=O)OC)(c3cc4c(cc3OC)N(C=O)[C@H]3[C@@](O)(C(=O)OC)[C@H](OC(C)=O)[C@]5(CC)C=CCN6CC[C@]43[C@@H]65)C2)C1 (some centres undefined),13%,18.7%,13.2,32.2%,43%,4.03% (active),39.4%,-49.2% (active),,11.3%,15.7%,-25.7% (active),24%,21.9%,5.51% (active),0.206% (active),-30.7% (active),91%
Cc1ccc2c(c1)/C(=N\N=C/c1cn(C(C)C)c3ccccc13)C(=O)N2,-9.77% (active),0.866% (active),54.5,70.2%,37.7%,89.2%,48.1%,-2.36% (active),73.9,,,18.8%,46.4%,8.52% (active),28.1%,49.4%,73.7%,24.9%
CCCC[C@@H](C=O)NC(=O)[C@H](CC(C)C)NC(=O)[C@H](CC(C)C)NC(=O)OCc1ccccc1,-24.4% (active),-10.2% (active),18.8,-34.5% (active),10.8%,38.2%,8.93% (active),-29.1% (active),,-2.88% (active),-70.3% (active),-4.11% (active),-34.6% (active),0.513% (active),-58.5% (active),-74.1% (active),-51.4% (active),-42.7% (active)
O=C1/C(=C/c2cccc(OCc3ccccc3)c2)Oc2cc(OCCN3CCCCC3)ccc21,-20.5% (active),20.8%,92,81.4%,86.2%,121%,71.5%,86.3%,,82.7%,75.6%,85.4%,67.3%,50.7%,52.8%,93.3%,67.9%,89.9%
O=C(CSc1nc2ccc([N+](=O)[O-])cc2[nH]1)Nc1ccc(F)c(Cl)c1,5.97% (active),-22.3% (active),15.5,50.9%,2.64% (active),21.4%,36.1%,16.5%,20.3,22.4%,-0.0932% (active),15.5%,26.4%,9.25% (active),7.89% (active),32.9%,19.9%,
